# Source: PubChem
# KB-V1 cytotox = qHTS assay for MDR1-selective chemotherapeutics: Primary screen using the drug-selected MDR subline cells KB-V1 | AID 1347076, 2019 | actives 3.4% (n = 400,000) | Potency, µM (titrated, usually from 46.1 µM), usual class: cytotoxic | KB-V1 MDR cells viability, CellTiter-Glo, 72 h; note: % is set by controls: 0 for no effect and ±100 for the full control effect; nearly all actives have a fitted effect of over 60% in size
#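 Drug-selected KB-V1 cells, grown in DMEM lacking phenol red with 10% FBS, receive compound titrations; after three days at 37 degrees C, surviving cell ATP is quantified by CellTiter-Glo luminescence and responses normalized and curve-fitted.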
# HT1080-NT tox = qHTS for induction of synthetic lethality in tumor cells producing 2HG: qHTS for the HT-1080-NT fibrosarcoma cell line; HT-1080-NT fibrosarcoma viability, CellTiter-Glo ATP luminescence, 48 h; Potency, µM (highest dose often 46.1 µM), inactives show top-dose activity, negative = less viability, usual class: cytotoxic; actives 1.6% (n = 360,000);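 note: NT is the 2HG producing partner of a matched IDH1 knockdown line; 0% = DMSO-treated cells and -100% = media-only wells without cells; nearly all actives have a fitted effect of over 55% in size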
#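 Luminescent CellTiter-Glo readout after 48 hours of compound exposure at 37 degrees C defined viability of HT-1080-NT cells. Activity was normalized to DMSO wells and cell-free media wells; concentration-response curves were fitted and assigned curve classes.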
# HT1080 IDH1KD tx = qHTS for induction of synthetic lethality in tumor cells producing 2HG: qHTS for the HT-1080-IDH1KD cell line | HT-1080 IDH1 knockdown viability, ATP luminescence, 48 h | Potency, µM (top dose mostly 46.1 µM), inactives show at the highest dose activity, negative = toxicity, most hits filed as cytotoxic | actives 2% (n = 360,000);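 note: 0% = DMSO wells and -100% = cell-free medium wells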
#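 IDH1KD HT-1080 cells, 750/well, RPMI + 5% FBS; compound pinned after 2 h settling; 48 h, 37 °C; CellTiter-Glo luminescence; % activity normalised to DMSO and no-cell wells; curves fitted, classed by r2 and efficacy.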
# MCF10A rerep = A quantitative high throughput screen for small molecules that induce DNA re-replication in MCF 10a normal breast cells. MCF 10A DNA re-replication, Hoechst nuclear intensity, 48 h. Potency, µM (doses to about 46.1 µM), inactives show top-dose activity, positive = re-replication, usual class: activators. actives 2.9% (n = 350,000); note: % of control where 0% means no effect; nearly all actives have a fitted effect of over 50% in size
# SW480 rerep = A quantitative high throughput screen for small molecules that induce DNA re-replication in SW480 colon adenocarcinoma cells; actives 1.8% (n = 340,000); Potency, µM (titrated, usually from 46.1 µM), for the others: at the top dose re-replication activation, usual class: activators; SW480 DNA re-replication, Hoechst DNA content imaging, 48 h; note: % of control where 0% means no effect; nearly all actives have a fitted effect of over 55% in size
#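 250 cells/well; 23 nL cpd via pin tool; 48 hr, 37 C, 5% CO2; Hoechst 40 min; imager read of total nuclear intensity, ex 405/em 500-530 nm.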
# KB-3-1 cytotox = qHTS assay for MDR1-selective chemotherapeutics: Primary screen using the parental adenocarcinoma cell KB-3-1. KB-3-1 viability, CellTiter-Glo ATP luminescence, 72 h. Potency, µM (series often up to 46.1 µM), most hits filed as cytotoxic. actives 1.4% (n = 400,000). AID 1347075, 2019; note: % is set by controls: 0 for no effect and ±100 for the full control effect; nearly all actives have a fitted effect of over 60% in size
#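 Multi-concentration cytotoxicity screen in KB-3-1 cells grown in DMEM lacking phenol red with 10% FBS. After 72 h at 37 °C with compound, ATP-dependent luminescence was recorded.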
# Active calls of the source: *; i = inactive; ? = inconclusive; / = no result given; ! = not active in a repeat. The list is not random: actives were taken first. Their share in the collection is about 8%. Calls come from the whole dose curve; as a rule, active = well fitted curve in the direction sought with a large enough effect; inconclusive = small, poorly fitted or top-dose-only effect, or another doubt; inactive = no such curve, though single readings can be large; an effect the other way counts as inactive or inconclusive. Potency is the fitted concentration of half-maximal effect.
SMILES,KB-V1 cytotox,HT1080-NT tox,HT1080 IDH1KD tx,MCF10A rerep,SW480 rerep,KB-3-1 cytotox
CC(=O)Nc1cccc(C(=O)OCc2csc(CC(=O)Nc3ccccc3C)n2)c1,21µM*,0%,-9%,10%,1%,i
Cc1cc(C)n2nc(C(=O)OCC(=O)c3ccccc3)nc2n1,i,-4%,-29%,?,8.2µM*,i
COc1ccc(/C=C2\N=C(C)OC2=O)cc1OC,?,7%,1%,?,-7%,i
COc1ccc2c(C)c(CC(=O)NCc3ccc(C)cc3)c(=O)oc2c1OC,?,/,/,/,/,i
CCOc1ccc(CCNC(=O)C2CCCN(c3nn4c(=O)cc(C)nc4s3)C2)cc1 (stereo unspecified),i,-4%,-1%,2%,-3%,i
CC(=O)Nc1ccc(S(=O)(=O)N2CCSc3ccccc32)cc1,i,21µM*,13µM*,6.5µM*,3.7µM*,5.8µM*
CCCN1CNc2c(c(=O)[nH]c(=O)n2CCc2ccc(OC)c(OC)c2)C1,/,11%,26%,/,/,/
COc1cc(/C=C/C(=O)OCC(=O)NC(=O)NC2CCCCC2)ccc1OC(F)F,i,8%,0%,0%,-10%,i
O=C(N/N=C/c1ccc2c(c1)OCO2)c1cccc2ccccc12,?,?,?,16µM*,103%,?
Cc1cc(C)n2nc(SCC(=O)N3CCN(c4ccccc4)CC3)nc2n1,12µM*,10%,9%,-2%,-3%,i
COc1ccc(CN2CCN(C(=O)c3cccc(OC)c3OC)CC2)cc1OC,i,2%,8%,-1%,-3%,i
COc1ccc(C2=[N+](C)CCn3cccc32)c(OC)c1,i,-8%,?,?,0.52µM*,?
CC(CCc1ccccc1)NC(=O)CSc1n[nH]c(-c2ccccc2Cl)n1 (stereo unspecified),i,/,/,/,/,i
COc1ccc(CC(=O)N(CCC2=CCCCC2)c2c(N)n(Cc3ccccc3)c(=O)[nH]c2=O)cc1OC,i,-9%,0%,?,15%,i
O=C(Nc1ccc2oc(=O)ccc2c1)c1ccc(-c2cccc([N+](=O)[O-])c2)o1,i,10µM*,8.2µM*,?,21µM*,26µM*
C=CCc1cccc(/C=N/NC(=O)c2ccc3nc[nH]c3c2)c1O,i,?,?,21µM*,?,?
O=C(Nc1ccc(C(F)(F)F)cc1)c1cc(S(=O)(=O)NC2CCCCC2)ccc1F,?,/,/,/,/,i
CCn1c(C)c(/C=N/Nc2nc3ccccc3s2)c2ccccc21,i,3.5µM*,8.9µM*,11%,?,i
Clc1ccc(-c2nc(N3CCOCC3)nc3ccccc23)cc1,i,6%,26%,22%,17%,i
COc1ccc(SC[C@H](C)CN2CC[C@H](NC(=O)OCc3ccccc3)CCC2=O)cc1,12µM*!,-1%,-15%,?,0%,15µM*!
Nc1c(C(=O)C2CC2)sc2nc3c(cc12)CCC3,i,12%,9%,15µM*,?,i
CCOC1CCCc2oc(-c3ccc(N(C)C)cc3)c(C(=O)OC)c21 (stereo unspecified),8.2µM*,?,?,/,/,?
CC1CCN(CCCC(=O)c2ccc(F)cc2)CC1,/,/,/,-3%,-4%,/
CCN(c1ccc(OC)cc1)S(=O)(=O)c1ccc2[nH]c3c(c2c1)CCCCC3,18µM*,/,/,/,/,8.2µM*
O=S(=O)(c1ccccc1)N(Cc1ccccc1)c1ccccn1,8.2µM*,5%,4%,-2%,-10%,?
SMILES,KB-V1 cytotox,HT1080-NT tox,HT1080 IDH1KD tx,MCF10A rerep,SW480 rerep,KB-3-1 cytotox
CCCS(=O)(=O)c1c(S(=O)(=O)CCC)c2c3ccccc3ccn2c1C(=O)OC,?,-4%,-6%,5%,-13%,i
C=CCn1c(Oc2ccccc2F)nc2c1c(=O)n(C)c(=O)n2C,i,5%,-7%,4%,-28%,i
CN(C(=O)c1cc2n(n1)C(C(F)(F)F)CC(c1ccco1)N2)c1ccc(OC(F)(F)F)cc1 (stereo unspecified),i,-12%,-1%,3%,9%,i
O=C(CCl)Nc1ccccc1Sc1ccccc1,i,-7%,-3%,?,-6%,i
COc1ccc(N2CCN(C(=O)c3sc4ncn(CC(=O)N5CCCCC5)c(=O)c4c3C)CC2)cc1,i,-5%,0%,10%,28%,i
O=S(=O)(Nc1nc2ccccc2nc1Nc1ccc2c(c1)OCO2)c1ccccc1,5.2µM*,2%,0%,9%,2%,i
O=C1c2cc(Cl)ccc2-c2c(O)cc(Cl)cc21,?,9.2µM*,23µM*,13µM*,?,?
CC(C)CCN1C(=O)CCC1(C)C(=O)NC1CCCCCCC1 (stereo unspecified),i,0%,-4%,7%,-5%,i
CCCNC(=S)N(Cc1ccccc1)Cc1nc2ccccc2c(=O)[nH]1,5.2µM*,-2%,0%,-3%,-106%,?
Cc1ccn2c(=O)c(C(=O)NCCCN3CCCC3=O)c(O)nc2c1,i,9%,8%,1%,?,i
O=C(COc1cccc(Oc2ccccc2)c1)Nc1ccc(SC(F)F)cc1,i,?,?,0.73µM*,7.3µM*,i
COc1ccc(-c2noc(C3CCCN(C(=O)c4ccccc4)C3)n2)cc1 (stereo unspecified),i,?,-23%,-1%,5%,i
CCOc1cc(/C=C2/C(=N)N3C=CSC3=NC2=O)ccc1OCCCOc1ccccc1C,i,?,?,3.3µM*,?,i
COc1ccc(S(=O)(=O)N(C(C)=O)c2ccc(OC(C)=O)c3ccccc23)cc1[N+](=O)[O-],?,21µM*,?,?,?,?
CN(C)c1nc2n(c(=O)n1)C(C#N)CS2 (stereo unspecified),i,21%,8%,5%,2%,i
